About 83,000 compounds went through this panel and 20% of them were active in at least one assay; those are over-represented in the sample as a whole.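 Treatment: one concentration, 48 hours, 96-well format. Scoring: percent growth, with anything below 10 considered active.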 Calls of active or inactive are those of the source.
What was measured:
Experiment in all cases: NCI-60 one-dose screen, 48 h (100 = growth as untreated, 0 = no growth, -100 = all killed)
Settings in all cases: 10 µM unless noted
SR leukemia = tested on: SR leukemia
RPMI-8226 leukemia = tested on: RPMI-8226 leukemia
OVCAR-8 ovarian = tested on: OVCAR-8 ovarian
OVCAR-5 ovarian = tested on: OVCAR-5 ovarian
OVCAR-4 ovarian = tested on: OVCAR-4 ovarian
SK-OV-3 ovarian = tested on: SK-OV-3 ovarian
IGROV1 ovarian = tested on: IGROV1 ovarian
OVCAR-3 ovarian = tested on: OVCAR-3 ovarian
HS 578T breast = tested on: HS 578T breast
NCI/ADR-RES ovarian = tested on: NCI/ADR-RES ovarian

Measured: growth

O=C(O)c1ccc(-n2cc(CNc3cc(F)c(F)c(F)c3)c(-c3cccc(F)c3)n2)cc1
inactive: SR leukemia 80.4% | RPMI-8226 leukemia 86.7% | OVCAR-8 ovarian 82.8% | OVCAR-5 ovarian 107% | OVCAR-4 ovarian 95.5% | SK-OV-3 ovarian 113% | IGROV1 ovarian 98.8% | OVCAR-3 ovarian 96.1% | HS 578T breast 102% | NCI/ADR-RES ovarian 90.8%

COc1ccc(-c2nc(C(Cl)Cl)nc3cc(-c4ccccc4)nn23)cc1
active: SR leukemia 4.09% | OVCAR-8 ovarian -34.3% | OVCAR-5 ovarian -12.9% | OVCAR-4 ovarian -15.3% | SK-OV-3 ovarian -29.7% | IGROV1 ovarian 2.02% | OVCAR-3 ovarian -33.9% | HS 578T breast -6.94% | NCI/ADR-RES ovarian 9.82%
inactive: RPMI-8226 leukemia 14.9%

COc1ccc(C2CC(c3ccc(Nc4nc(NCCO)nc(N5CCOCC5)n4)cc3)=Nc3c(N)nc(N)nc3N2)cc1 (stereo not given)
inactive: SR leukemia 105% | RPMI-8226 leukemia 108% | OVCAR-8 ovarian 99.8% | OVCAR-5 ovarian 109% | OVCAR-4 ovarian 104% | SK-OV-3 ovarian 109% | IGROV1 ovarian 105% | OVCAR-3 ovarian 101% | HS 578T breast 91.6% | NCI/ADR-RES ovarian 107%

Cc1cccc2c3c(sc12)C(c1ccc(Cl)cc1)c1c(nc(CC(=O)Nc2ccccc2)[nH]c1=O)O3 (stereo not given)
inactive: SR leukemia 58.1% | RPMI-8226 leukemia 73.9% | OVCAR-8 ovarian 85.6% | OVCAR-5 ovarian 81.6% | OVCAR-4 ovarian 90.3% | SK-OV-3 ovarian 73.3% | IGROV1 ovarian 21% | OVCAR-3 ovarian 30.5% | HS 578T breast 60.1% | NCI/ADR-RES ovarian 26.7%

NC(N)=Nc1ccc(Oc2cccc(Nc3ccc(Cl)c(C(F)(F)F)c3)c2)cn1
active: SR leukemia -54.6% | RPMI-8226 leukemia -29.6% | OVCAR-8 ovarian -66% | OVCAR-5 ovarian -64% | OVCAR-4 ovarian 6.69% | IGROV1 ovarian -38.2% | OVCAR-3 ovarian -93.8% | HS 578T breast -2.57%
inactive: SK-OV-3 ovarian 36.8% | NCI/ADR-RES ovarian 53.6%

COc1ccccc1-n1cc(C#N)c(N)c1C(=O)c1ccc(Br)cc1
inactive: SR leukemia 40.3% | RPMI-8226 leukemia 92.4% | OVCAR-8 ovarian 90.7% | OVCAR-5 ovarian 94.4% | OVCAR-4 ovarian 96.8% | SK-OV-3 ovarian 88.7% | IGROV1 ovarian 67.8% | OVCAR-3 ovarian 73.3% | HS 578T breast 78.4% | NCI/ADR-RES ovarian 42.6%

O=C(CSc1nnc(-c2ccc(Cl)cc2)n1-c1ccccc1)Nc1ccc(Br)cc1
inactive: SR leukemia 13.3% | RPMI-8226 leukemia 17.5% | IGROV1 ovarian 16.6% | HS 578T breast 17.8% | NCI/ADR-RES ovarian 12.3%
active: OVCAR-8 ovarian -27.5% | OVCAR-5 ovarian 2.37% | OVCAR-4 ovarian -1.23% | SK-OV-3 ovarian -35.9% | OVCAR-3 ovarian -24.5%

NC(N)=Nc1ccc(Oc2cccc(Nc3cccc(C(F)(F)F)c3)c2)cn1
inactive: OVCAR-8 ovarian 45.4% | OVCAR-5 ovarian 50.4% | OVCAR-4 ovarian 24.7% | SK-OV-3 ovarian 67.8% | IGROV1 ovarian 13.8% | HS 578T breast 52.8% | NCI/ADR-RES ovarian 46.6%
active: SR leukemia -46.9% | RPMI-8226 leukemia -41.5% | OVCAR-3 ovarian -66.6%

COc1ccc(N2CCN(C3=C(Cl)C(=O)C(C)=C(C)C3=O)CC2)cc1
inactive: SR leukemia 78.6% | RPMI-8226 leukemia 89.4% | OVCAR-8 ovarian 100% | OVCAR-5 ovarian 110% | OVCAR-4 ovarian 99.7% | SK-OV-3 ovarian 96.7% | IGROV1 ovarian 103% | OVCAR-3 ovarian 113% | HS 578T breast 103% | NCI/ADR-RES ovarian 101%

Fc1ccc(-c2cc3nc(C(Cl)Cl)nc(-c4ccco4)n3n2)cc1
inactive: SR leukemia 64.8% | OVCAR-8 ovarian 10.4% | OVCAR-4 ovarian 17.7% | SK-OV-3 ovarian 18.8% | IGROV1 ovarian 74.3%
active: RPMI-8226 leukemia -31.5% | OVCAR-5 ovarian -13.7% | OVCAR-3 ovarian -46.9% | HS 578T breast -6.45% | NCI/ADR-RES ovarian -18.9%

O=S(=O)(NCCNc1nccc(-n2cnc3ccccc32)n1)c1ccc(Cl)cc1
inactive: SR leukemia 96.3% | RPMI-8226 leukemia 99.4% | OVCAR-8 ovarian 102% | OVCAR-5 ovarian 91.7% | OVCAR-4 ovarian 95.2% | SK-OV-3 ovarian 112% | IGROV1 ovarian 98.2% | OVCAR-3 ovarian 106% | HS 578T breast 88.1% | NCI/ADR-RES ovarian 97.8%

COc1cc(/C=C2\C(=O)Nc3ccccc32)ccc1OCc1ccc(Cl)cc1
inactive: SR leukemia 93.8% | RPMI-8226 leukemia 97.5% | OVCAR-8 ovarian 102% | OVCAR-5 ovarian 101% | OVCAR-4 ovarian 99.1% | SK-OV-3 ovarian 111% | IGROV1 ovarian 102% | OVCAR-3 ovarian 106% | HS 578T breast 105% | NCI/ADR-RES ovarian 100%

CC1(C)CC[C@]2(C(=O)O)CC[C@]3(C)C(=CC[C@@H]4[C@@]5(C)CC/C(=N\OCCC#N)C(C)(C)[C@@H]5CC[C@]43C)[C@@H]2C1
inactive: SR leukemia 103% | RPMI-8226 leukemia 97.5% | OVCAR-8 ovarian 109% | OVCAR-5 ovarian 103% | OVCAR-4 ovarian 82.6% | SK-OV-3 ovarian 110% | IGROV1 ovarian 85.7% | OVCAR-3 ovarian 110% | HS 578T breast 107% | NCI/ADR-RES ovarian 116%

CS(=O)(=O)Nc1cc(-c2ccc3ncc(C#N)c(NCc4ccccc4F)c3c2)cnc1Cl
active: SR leukemia 3.57% | RPMI-8226 leukemia -22% | OVCAR-8 ovarian 7.93% | SK-OV-3 ovarian -13.7% | IGROV1 ovarian -29.1% | OVCAR-3 ovarian 3.41% | HS 578T breast -22%
inactive: OVCAR-5 ovarian 16.8% | OVCAR-4 ovarian 12.6% | NCI/ADR-RES ovarian 25%

CCO/C=N/C1=C(C#N)C(c2ccc(Cl)cc2)c2sc3c(C)cccc3c2O1 (stereo not given)
active: RPMI-8226 leukemia 7.03% | OVCAR-3 ovarian -30.6%
inactive: SR leukemia 12.2% | OVCAR-8 ovarian 28% | OVCAR-5 ovarian 27.9% | OVCAR-4 ovarian 64.3% | SK-OV-3 ovarian 59.4% | IGROV1 ovarian 26.6% | HS 578T breast 18.9% | NCI/ADR-RES ovarian 11.7%

Nc1nc(Nc2ccccc2SSc2ccccc2Nc2nc(N)nc(-c3cccc(Br)c3)n2)nc(-c2cccc(Br)c2)n1
inactive: RPMI-8226 leukemia 59.6% | OVCAR-8 ovarian 68.4% | OVCAR-5 ovarian 95.5% | OVCAR-4 ovarian 73% | SK-OV-3 ovarian 131% | IGROV1 ovarian 54.9% | OVCAR-3 ovarian 100% | HS 578T breast 74.3% | NCI/ADR-RES ovarian 21.3%
active: SR leukemia -44%

COc1ccc(NC(=O)CSc2nnc(-c3ccc4nc(-c5ccc(OC)c(OC)c5)[nH]c4c3)o2)cc1OC
inactive: SR leukemia 104% | RPMI-8226 leukemia 98.6% | OVCAR-8 ovarian 101% | OVCAR-5 ovarian 95.2% | OVCAR-4 ovarian 106% | SK-OV-3 ovarian 120% | IGROV1 ovarian 91.3% | OVCAR-3 ovarian 108% | HS 578T breast 97.5% | NCI/ADR-RES ovarian 96.1%

Cc1ccc(S(=O)(=O)N(CC[C@@H]2C[C@H]2c2cc3ccccc3o2)S(=O)(=O)c2ccc(C)cc2)cc1
inactive: SR leukemia 128% | RPMI-8226 leukemia 101% | OVCAR-8 ovarian 96.8% | OVCAR-5 ovarian 98% | OVCAR-4 ovarian 76.8% | SK-OV-3 ovarian 101% | IGROV1 ovarian 101% | OVCAR-3 ovarian 108% | HS 578T breast 98.6% | NCI/ADR-RES ovarian 94%

CCO/C=N/C1=C(C#N)C(c2ccc(F)cc2)c2sc3c(C)cccc3c2O1 (stereo not given)
active: OVCAR-3 ovarian -6.49%
inactive: SR leukemia 17.3% | RPMI-8226 leukemia 12.8% | OVCAR-8 ovarian 23.9% | OVCAR-5 ovarian 25.6% | OVCAR-4 ovarian 51% | SK-OV-3 ovarian 66.6% | IGROV1 ovarian 18.7% | HS 578T breast 24.6% | NCI/ADR-RES ovarian 12.1%

Cn1cc(CNc2nc3ccc(OC/C(=C/F)CN)cc3o2)ccc1=O
inactive: SR leukemia 117% | RPMI-8226 leukemia 110% | OVCAR-8 ovarian 111% | OVCAR-5 ovarian 101% | OVCAR-4 ovarian 106% | SK-OV-3 ovarian 109% | IGROV1 ovarian 102% | OVCAR-3 ovarian 112% | HS 578T breast 103% | NCI/ADR-RES ovarian 102%

NC(=O)c1c(NC(=O)c2ccccc2C(F)(F)F)sc2c1CCC(=O)C2
inactive: SR leukemia 27.2% | OVCAR-8 ovarian 17.3% | OVCAR-5 ovarian 27% | SK-OV-3 ovarian 105% | IGROV1 ovarian 31.2% | OVCAR-3 ovarian 12.3% | HS 578T breast 32.5% | NCI/ADR-RES ovarian 14.9%
active: RPMI-8226 leukemia -1.93% | OVCAR-4 ovarian 9.19%

CC1(C)CC[C@]2(C(=O)N3CCOCC3)CC[C@]3(C)C(=CC[C@@H]4[C@@]5(C)C/C(=C/c6ccccn6)C(=O)C(C)(C)[C@@H]5CC[C@]43C)[C@@H]2C1
inactive: SR leukemia 22.5% | RPMI-8226 leukemia 15.9% | OVCAR-8 ovarian 77.9% | OVCAR-5 ovarian 88.4% | OVCAR-4 ovarian 36.1% | SK-OV-3 ovarian 108% | IGROV1 ovarian 65.3% | OVCAR-3 ovarian 70.2% | HS 578T breast 81.6% | NCI/ADR-RES ovarian 81.4%

Oc1cccc2ccc(-c3nnc(SCc4ccc(O)c5ncccc45)n3-c3ccccc3)nc12
inactive: SR leukemia 31.2% | RPMI-8226 leukemia 15.6% | OVCAR-5 ovarian 47.8% | OVCAR-4 ovarian 16.8% | SK-OV-3 ovarian 12.1% | IGROV1 ovarian 11.2% | OVCAR-3 ovarian 28.3% | HS 578T breast 18.5%
active: OVCAR-8 ovarian 6.56% | NCI/ADR-RES ovarian 7.68%

CCCCCc1ccc(S(=O)(=O)Nc2cc(-c3csc(NC(=O)CN4CCN(CCO)CC4)n3)ccc2OC)cc1
active: SR leukemia -13.2% | RPMI-8226 leukemia -16.9%
inactive: OVCAR-8 ovarian 82.1% | OVCAR-5 ovarian 86.1% | OVCAR-4 ovarian 72.5% | SK-OV-3 ovarian 78% | IGROV1 ovarian 48.9% | OVCAR-3 ovarian 13.3% | HS 578T breast 52.8% | NCI/ADR-RES ovarian 88.4%

CCn1c(SCC(=O)Nc2cccc(C(=O)/C=C/c3ccccc3Cl)c2)nc2ccccc2c1=O
active: RPMI-8226 leukemia 6.75%
inactive: SR leukemia 52.2% | OVCAR-8 ovarian 98.9% | OVCAR-5 ovarian 97.7% | OVCAR-4 ovarian 86% | SK-OV-3 ovarian 106% | IGROV1 ovarian 65.7% | OVCAR-3 ovarian 69.1% | HS 578T breast 92.2% | NCI/ADR-RES ovarian 93.4%

CCCn1cnc2c(c1=N)C(c1ccc(OC)cc1)c1sc3c(CC)cccc3c1O2 (stereo not given)
inactive: OVCAR-8 ovarian 26.9% | OVCAR-5 ovarian 41.1% | OVCAR-4 ovarian 71.8% | SK-OV-3 ovarian 42.3% | IGROV1 ovarian 31.9% | HS 578T breast 18.3%
active: SR leukemia 8.89% | RPMI-8226 leukemia -8.82% | OVCAR-3 ovarian 6% | NCI/ADR-RES ovarian 7.77%

From PubChem BioAssay (NCI)
